Source: the supplement of paper PMC13380429

These molecules were tested on Vero E6 infected with SARS-CoV-2 (assay: morphology score (similarity to uninfected cells); higher = more like uninfected cells). Settings: 24 h.

Compound	morphology score
CC(=O)Nc1c(I)c(C(=O)O)c(I)c(N(C)C(C)=O)c1I [metrizoic-acid] (10 µM)	0.0802
CCN(CC)c1ccc(/C=N/NC(=O)c2ccc(O)cc2)cc1 (10 µM)	-0.186
CC1(C)CCC[C@]2(C)[C@H]3CC(=O)O[C@]3(C)CC[C@@H]12 [Sclareolide (Norambreinolide)] (10 µM)	0.184
O=C(NCCNCC(O)COc1ccc(O)cc1)N1CCOCC1 (centres undefined) [xamoterol] (10 µM)	0.0295
COc1ccc(C(=O)c2ccccc2O)c(O)c1 [dioxybenzone] (0.833333 µM)	0.165
O=C(N[C@H]1CN2CCC1CC2)c1cc2cccc(Cl)c2s1 (10 µM)	0.352
CCOC(=O)NNc1nncc2ccccc12 [todralazine] (10 µM)	0.0897
COc1ccc(S(=O)(=O)Nc2cccnc2Nc2ccc(O)cc2)cc1 (10 µM)	-0.213
N#Cc1ccc(-c2csc(NN=C3CCCC3)n2)cc1 [remodelin] (10 µM)	0.0343
O=c1oc2cc(O)ccc2s1 [tioxolone] (10 µM)	0.0494
CC(=O)Nc1ccc(OCC(O)CNC(C)C)cc1 (centres undefined) [practolol] (10 µM)	-0.0762
CC(C)(C#N)c1cc(Cn2cncn2)cc(C(C)(C)C#N)c1 [anastrozole] (10 µM)	-0.0389
OC(CNCC(O)C1CCc2cc(F)ccc2O1)C1CCc2cc(F)ccc2O1 (centres undefined) [nebivolol] (10 µM)	0.0502
CC[C@H](CC#N)OC(=O)N[C@@H](C)c1cccc(NC(=O)Nc2ccc(-c3cnco3)c(OC)c2)c1 (10 µM)	-0.000547
